In PubChem BioAssay AID651636 (Sanford-Burnham Center for Chemical Genomics, 2012):
The campaign covered roughly 360,000 compounds. About 3,000 (0.83%) were called active. No stated cut-off is given here; in the data, active means inhibition above about 38%; inactive means the rest. Only a selection was taken, and actives are over-represented in it overall.

Target: G-protein coupled receptor 183 (Homo sapiens) (UniProt P32249)
Assay: blockers of oxysterol-driven EBI2 arrestin signaling – cell-based, luminescence, 7a,25-OHC stimulation, uHTS, primary screen (AID 651636);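 further: enzyme fragment complementation signal reports receptor beta-arrestin coupling in cells; 0% = agonist plus DMSO wells and 100% = wells without agonist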
Conditions: EBI2 beta-arrestin recruitment, 7a,25-OHC stimulated, at 5 µM, stronger effect = higher value

G-protein coupled receptor 183 (Homo sapiens), sequence (P32249 whole entry, looked up, the tested form may be a part): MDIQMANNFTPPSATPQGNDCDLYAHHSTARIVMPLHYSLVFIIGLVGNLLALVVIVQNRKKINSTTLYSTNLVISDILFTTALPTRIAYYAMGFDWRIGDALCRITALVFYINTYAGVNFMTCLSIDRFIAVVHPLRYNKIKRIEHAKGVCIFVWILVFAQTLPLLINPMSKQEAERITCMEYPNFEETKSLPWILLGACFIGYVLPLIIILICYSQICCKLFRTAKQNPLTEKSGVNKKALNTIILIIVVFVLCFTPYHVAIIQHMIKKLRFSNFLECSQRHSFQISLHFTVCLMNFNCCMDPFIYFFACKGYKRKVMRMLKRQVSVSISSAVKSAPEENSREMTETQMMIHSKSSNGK

inhibition, active:
CC(=O)c1nn(-c2ccc(C)cc2)cc1C(=O)c1cccc(Br)c1 46.1%
COc1ccc(Nc2cc(Sc3ccc(OC)cc3)ncn2)cc1 55.7%
O=C(NCc1ccc(Cl)cc1)c1cc(=O)nc2sc(-c3ccccc3)nn12 49.6%
O=C(COc1ccc2c(c1)CCC2)N1CCN(c2ccc(F)cc2)CC1 44.5%
CCOc1ccc(CCN2C(=S)N([C@@H](CC(C)C)CN3CCC[C@@H]3CN3C(=S)NC[C@@H]3Cc3ccc(O)cc3)C[C@@H]2Cc2ccc(O)cc2)cc1 51.8%
O=C(c1cc2ccccc2o1)N1CCN(Cc2ccccc2)CC1 65.2%
CCC1Nc2ncnc(N3CCN(c4ccccc4)CC3)c2N(Cc2ccc(Cl)cc2)C1=O (stereo not drawn) 68.8%
Fc1ccccc1/C=N/Nc1cc(N2CCCCC2)ncn1 53.8%
CN1CCc2ccccc2C1Cc1ccccc1NC(=O)c1sc2ccccc2c1Cl (stereo not drawn) 65.6%
O=C(c1cc2ccccc2s1)N1CCN(c2ccccn2)CC1 60.8%
Cc1cccc(NC(=O)c2nc(S(=O)(=O)Cc3ccccc3)ncc2Cl)c1 66%

inhibition, inactive:
CCOC(=O)c1cc(-c2nnc(-c3cc(OC)c(OC)c(OC)c3)o2)c(C)nc1C -9%
COCCNc1nc2nonc2nc1N(C)Cc1ccc(C)cc1 -3.45%
O=C(Nc1cc2c3c(c1)CC(=O)N3CCC2)c1ccccc1F -3.38%
CN(C)S(=O)(=O)c1cccc(NC(=O)COc2ccc3ccccc3c2)c1 8.2%
CC(C)[C@H](NC(=O)c1ccc(F)cc1)C(=O)OCC(=O)NC(=O)c1cccn1C -1.33%
O=C(NCCC1CCCCN1S(=O)(=O)c1ccc(Cl)cc1)C(=O)NCc1ccco1 (stereo not drawn) 2.6%
COc1ccc2c(c1)c1nc3n(c(=O)c1n2CC(=O)Nc1ccccc1)CCS3 8.84%
CCn1c(SCC(=O)NNC(=O)c2ccc(OC)cc2)nnc1C(C)C 12.9%
c1ccc(CN2CCC(N=C3NN=C(c4ccc5c(c4)OCCO5)CS3)CC2)cc1 6.66%
Cc1ccn2c(=O)c(C(=O)NCCC3=CCCCC3)c(O)nc2c1 -7.12%
Cc1nnnn1/C(=C\c1ccccc1)C(=O)OCC(=O)N1CC2(C)CC1CC(C)(C)C2 (stereo not drawn) 31.6%
Cc1ccc(C(=O)c2coc3ccc(O)c(CN(C)C)c23)cc1 -7.39%
Cc1ccc(-n2nc(-c3ccco3)cc2C(=O)NCc2cccnc2)cc1 7.84%
Cc1cccc(N2CCN(C(=O)/C=C/c3ccco3)CC2)c1C 33%
COc1ccc([C@H]2CC(=O)C=C(/C=C/c3ccccc3)C2)cc1 34.9%
O=C(NCc1ccc(Cl)cc1)C(=O)NCC1CCCN1S(=O)(=O)c1cccs1 (stereo not drawn) -11.1%
COC(=O)c1cccc(NS(C)(=O)=O)c1 1.19%
Cc1nc(-c2ccc(Cl)cc2)sc1C(=O)CBr 10.7%
CCCCN1CC(CO)Oc2cccc(F)c2S1(=O)=O (stereo not drawn) -9.52%
COc1ccc(-c2nc3c(s2)CCc2onc(-c4ccc(OC)cc4)c2-3)cc1 -3.33%
O=C(c1ccccc1Oc1ccccc1)N1CCN(c2ccc(F)cc2)CC1 7.76%
CCOc1ccc(CCN2C(=S)N([C@@H](CC(C)C)CN3CCC[C@@H]3CN3C(=S)NC[C@@H]3Cc3ccc(O)cc3)C[C@@H]2CC(C)C)cc1 17.1%
CCCNC(=O)N1CCN(C(=O)NCCC)CC1 -0.62%
CCOc1cccc(OCCCOc2cccc3cccnc23)c1 4.1%
O=C(NNC1=C(C(=O)C(F)(F)F)CCC1)c1ccncc1 8.49%
Cc1cccn2c(=O)nc(SCC(=O)NCc3ccccc3Cl)nc12 -6.29%
CCCCn1nnnc1C(c1cc2ccccc2o1)N(C)Cc1ccc(Cl)c(Cl)c1 (stereo not drawn) 15.8%
CC(OC(=O)c1ccc(-n2cnnn2)cc1)C(=O)NCc1ccccc1 (stereo not drawn) -7.1%
CCOc1ccc(/C=C/C(=O)N(CC)CC(=O)NCc2cccs2)cc1OC 2.03%
Cc1cccc(N=C2SC(C)CN2C(=O)CN2C(=O)NC3(CCCC3)C2=O)c1 (stereo not drawn) 8.85%
CCOc1cc(-c2noc(CCC(=O)N3CCOCC3)n2)ccc1OC -2.72%
CN1CCN(c2cc(=O)n(-c3ccc(Cl)cc3)c(=O)[nH]2)CC1 -7.79%
Cc1ccc(NC(=O)C2CC(=O)N(c3ccc4c(c3)OCCO4)C2)cc1S(=O)(=O)N1CCCCCC1 (stereo not drawn) 14.6%
CCOc1ccc(-c2noc(CCC(=O)NC3CCCC3)n2)cc1OC 8.53%
O=C(NCCS(=O)(=O)N1CCN(c2ccccc2)CC1)c1cc(=O)c2ccccc2o1 5.68%
CC(=O)c1ccc(OCC(O)CN2CCN(S(=O)(=O)c3cccc(Br)c3)CC2)cc1 (stereo not drawn) 40.3%
COc1ccc(Nc2ncc(C(=O)N3CCN(c4ccccc4OC)CC3)c3ccccc23)cc1 -13.1%
CC(=O)NCCc1ccc(S(=O)(=O)N(C)C2CCS(=O)(=O)C2)cc1 (stereo not drawn) -2.21%
COc1cccc(C2=CC(=O)C[C@H](c3ccc(OC)c(OC)c3)C2)c1 10.2%
CC1CCN(S(=O)(=O)c2ccc3[nH]c(=O)ccc3c2)CC1 -4.98%
COC(=O)[C@]12CCCCC=C1N(Cc1ccc3c(c1)OCO3)C(=O)[C@H](CC(=O)NCc1cccs1)C2 0.7%
CN(CC(=O)NC1CCN(Cc2ccccc2)CC1)S(=O)(=O)c1ccc(Cl)s1 1.99%
C=CCOc1ccc(/C=C/C(=O)OCC(=O)NC(C)c2ccc(F)cc2)cc1 (stereo not drawn) 29.1%
CC(C)c1ccc(N2CC(C(=O)Nc3nccs3)CC2=O)cc1 (stereo not drawn) 5.79%
COc1ccccc1C(=O)Nc1ccc(OCC(=O)N2CCCCC2)cc1 -5.13%
O=C(Nc1ccc2c(c1)OCO2)C1CC(c2c(F)cccc2Cl)=NO1 (stereo not drawn) 0.962%
O=C(NCCc1ccccc1Cl)C1CCC(=O)N(CCCc2ccccc2)C1 (stereo not drawn) 8.34%
